{
  "source": "PubChem BioAssay AID1570",
  "about": "(National Center for Advancing Translational Sciences (NCATS), 2009)",
  "note": "Values joined by “and” are separate entries in the source; they are usually repeats but may differ in a detail not shown here. Equal entries are not always repeated. Records with an inconclusive call do not appear. A number with no mark means an inactive call. Active and inactive are the calls of the source. Calls come from the whole dose curve; as a rule, active = well fitted inhibition curve with a large enough effect; inconclusive = small, poorly fitted or top-dose-only effect, or effect the other way; inactive = flat fitted curve, though single readings scatter.",
  "data": [
    {"target": "Thyroid hormone receptor beta (Homo sapiens) (UniProt P10828)", "sequence (P10828 whole entry, looked up, the tested form may be a part)": "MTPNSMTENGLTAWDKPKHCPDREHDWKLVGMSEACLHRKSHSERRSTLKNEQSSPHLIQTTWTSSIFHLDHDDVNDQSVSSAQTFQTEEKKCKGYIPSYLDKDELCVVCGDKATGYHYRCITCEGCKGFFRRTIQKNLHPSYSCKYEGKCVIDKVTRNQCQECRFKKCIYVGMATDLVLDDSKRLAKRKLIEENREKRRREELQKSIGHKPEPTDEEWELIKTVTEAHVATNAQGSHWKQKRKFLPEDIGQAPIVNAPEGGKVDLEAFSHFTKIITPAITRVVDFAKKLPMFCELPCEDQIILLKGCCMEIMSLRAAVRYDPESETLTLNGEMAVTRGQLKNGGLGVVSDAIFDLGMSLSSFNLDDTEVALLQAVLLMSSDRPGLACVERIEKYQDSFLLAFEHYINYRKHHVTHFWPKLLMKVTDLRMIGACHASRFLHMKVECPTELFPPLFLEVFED", "test": "Concentration Response Confirmation Assay for Inhibitors of the Interaction of Thyroid Hormone Receptor and Steroid Receptor Coregulator 2, Fluorescein Fluoroprobe", "settings": "TRbeta LBD / fluorescein-SRC2 peptide, fluorescence polarization, 5 h; series mostly up to 92.2 µM; activity, negative = inhibition: at the top concentration", "method_in_brief": "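Fluorescence polarization with 0.6 uM TRbeta ligand-binding domain and 20 nM fluorescein-SRC2 peptide in Tris buffer containing 1 uM T3 and 5% DMSO. Read after 5 h at ambient temperature (ex 480/em 535); data normalized to unbound and bound controls, giving concentration-response potencies.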", "values": [
      {"smiles": "CC1(C)C(N(O)C(=O)Nc2ccc(Cl)cc2)N(c2ccc(Cl)cc2)C(=O)N1CC(=O)NN", "note": "(centres undefined)", "activity, negative = inhibition": "-8.24% [at 11.6 µM]"},
      {"smiles": "Cc1ccccc1Nc1cc2ccccc2c(=O)[nH]1", "Potency": "10 µM (active) and 28.2 µM (active)"},
      {"smiles": "CCCCOc1ccc(C(=O)CCN2CCOCC2)cc1", "Potency": "3.55 µM (active)"},
      {"smiles": "CS(=O)(=O)c1ccc(C(=O)OCC(=O)NC(=O)C2CCCCC2)cc1[N+](=O)[O-]", "Potency": "5.01 µM (active)"},
      {"smiles": "Cn1c(CCN2CCCCC2)nc2cc(NS(=O)(=O)c3ccc(Cl)cc3)ccc21", "activity, negative = inhibition": "-6.74% [at 0.0112 µM]"},
      {"smiles": "CCOc1ccc(C2=Cc3cc(OC)c(OC)cc3C(=C(Cl)Cl)O2)cc1", "activity, negative = inhibition": "-14.6%"},
      {"smiles": "Cc1cc(N=Cc2c(O)ccc3ccccc23)no1", "activity, negative = inhibition": "1.5% [at 0.0112 µM]"},
      {"smiles": "Cc1cccc(S(=O)(=O)c2cn(Cc3ccccc3)c3cc(N4CCC(C)CC4)c(F)cc3c2=O)c1", "activity, negative = inhibition": "-4.12% [at 184 µM]"},
      {"smiles": "COc1ccccc1Nc1cc2ccccc2c(=O)[nH]1", "Potency": "35.5 µM (active)"}
    ]}
  ]
}
